Values without a mark were called inactive. Calls of active or inactive are those of the source.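 How the source made its calls, unless noted: active means mean inhibition above 46.5%, the solvent-only control mean plus 3 SD; inactive means the rest.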
What was measured:
[1] = test system: transactivating tegument protein VP16 (Human herpesvirus 1); experiment: VP16 transactivation reporter inhibitors, counter-screen for SRC2 inhibitor project, cell-based, luminescence, single concentration (AID 652007; in the data active means inhibition above about 36%); conditions: cell-based VP16 transactivation luciferase reporter, at 8.9 µM, hits give high values
[2] = target: Nuclear receptor coactivator 2 (Homo sapiens) (UniProt Q15596); experiment: SRC2 coactivator transcriptional activity inhibitors, confirmation, cell-based, luminescence, HEK293, triplicate (AID 652008); conditions: HEK293 GAL4-SRC2 luciferase reporter, at 8.9 µM, hits give high values;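 further: 0% = DMSO-treated cells and 100% = Gossypol at 36 µM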
Sequence of Nuclear receptor coactivator 2 (Homo sapiens) (Q15596 whole entry, looked up, the tested form may be a part): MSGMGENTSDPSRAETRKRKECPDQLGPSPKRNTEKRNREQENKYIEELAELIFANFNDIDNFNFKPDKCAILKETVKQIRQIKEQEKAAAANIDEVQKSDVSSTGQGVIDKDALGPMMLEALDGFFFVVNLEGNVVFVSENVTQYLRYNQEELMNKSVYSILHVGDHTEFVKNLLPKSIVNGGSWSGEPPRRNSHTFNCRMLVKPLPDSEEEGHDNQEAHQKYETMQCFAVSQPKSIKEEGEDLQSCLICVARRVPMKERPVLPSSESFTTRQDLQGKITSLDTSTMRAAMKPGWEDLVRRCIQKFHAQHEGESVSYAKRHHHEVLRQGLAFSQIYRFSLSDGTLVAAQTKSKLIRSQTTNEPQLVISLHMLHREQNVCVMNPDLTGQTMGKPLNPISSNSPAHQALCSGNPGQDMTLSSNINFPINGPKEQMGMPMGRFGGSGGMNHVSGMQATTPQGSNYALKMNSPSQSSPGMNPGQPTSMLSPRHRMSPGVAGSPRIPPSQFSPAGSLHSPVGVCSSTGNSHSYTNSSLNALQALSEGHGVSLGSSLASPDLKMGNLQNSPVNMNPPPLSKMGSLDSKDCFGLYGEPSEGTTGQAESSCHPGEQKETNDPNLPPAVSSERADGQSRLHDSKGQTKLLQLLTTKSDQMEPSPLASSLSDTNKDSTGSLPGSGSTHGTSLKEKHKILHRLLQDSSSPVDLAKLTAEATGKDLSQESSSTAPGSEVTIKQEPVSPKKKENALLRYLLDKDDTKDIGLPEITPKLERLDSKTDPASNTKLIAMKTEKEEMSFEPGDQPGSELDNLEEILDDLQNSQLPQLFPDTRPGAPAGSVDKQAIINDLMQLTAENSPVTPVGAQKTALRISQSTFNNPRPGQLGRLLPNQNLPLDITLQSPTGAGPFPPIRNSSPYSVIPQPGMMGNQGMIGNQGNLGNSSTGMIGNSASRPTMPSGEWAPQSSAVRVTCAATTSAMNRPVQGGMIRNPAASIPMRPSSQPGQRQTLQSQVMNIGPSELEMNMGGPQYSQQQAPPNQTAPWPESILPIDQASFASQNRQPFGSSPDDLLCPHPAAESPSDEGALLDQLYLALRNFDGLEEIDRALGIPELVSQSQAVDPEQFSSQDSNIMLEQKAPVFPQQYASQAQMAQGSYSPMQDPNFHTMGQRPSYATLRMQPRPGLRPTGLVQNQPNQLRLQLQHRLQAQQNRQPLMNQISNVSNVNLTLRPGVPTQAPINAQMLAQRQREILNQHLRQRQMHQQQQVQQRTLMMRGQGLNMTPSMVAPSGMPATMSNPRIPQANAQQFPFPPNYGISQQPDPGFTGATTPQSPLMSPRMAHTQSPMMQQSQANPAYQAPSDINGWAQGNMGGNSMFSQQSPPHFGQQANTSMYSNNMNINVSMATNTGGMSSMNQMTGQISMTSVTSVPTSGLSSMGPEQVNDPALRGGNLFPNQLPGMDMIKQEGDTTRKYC

Structure (SMILES)	inhibition [1]	inhibition [2]
O=C(NC(c1ccc(F)cc1)c1ccc2ccccc2n1)C1CCN(CCOc2ccc(F)cc2)CC1 (centres undefined)	-1.57%	-16.5%
NCCN1C(=O)S/C(=C\c2ccc3c(c2)OCO3)C1=O	44% (active)	56.6% (active)
Cc1ccc2sc(N(CCCN(C)C)C(=O)CN3C(=O)c4ccccc4C3=O)nc2c1C	-2.35%	3.74%
c1c2c(cc3sc(N4CCCCC4)nc13)OCCO2	-48.9%	7.6%
O=C(COC(=O)CCN1C(=O)/C(=C\C=C\c2ccccc2)SC1=S)Nc1ccc(Br)cc1	38.2% (active)	74.3% (active)
O=C(NC1CCCC1)C(c1ccccc1)n1c(CSCCOc2ccccc2)nc2ccccc21 (centres undefined)	47.1% (active)	80.3% (active)
O=C(c1ccccc1)C(CN1CCCCC1)c1ccccc1 (centres undefined)	29.1%	63.6% (active)
CNc1ccc(N=Nc2cccc3ncccc23)cc1	-76%	14.4%
CCOC(=O)c1c(NC(=O)/C=C/C(=O)O)sc(C)c1-c1ccc(C(C)(C)C)cc1	32.9%	17.2%
CC(C)(C)c1ccc(-c2noc(CCC(=O)NCc3ccco3)n2)cc1	40.9% (active)	59.5% (active)
COc1cc(OC)c2c(-c3cccc(-c4ccc(N(C)C)cc4)c3)cc(=O)oc2c1	-17.4%	27.6%
CCOn1c(=O)c[n+]([O-])c2ccccc21	9.21%	-6.65%
